Measured values published in PubChem BioAssay AID2205 (University of Pittsburgh Molecular Library Screening Center, 2009).
About 1,600 (0.8%) of roughly 200,000 compounds were called active.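 The calls were made as follows: active = plate Z-score above 3 for both tubulin-high and condensed-nucleus cell shares, with cell loss under 80%, at 10 µM; inactive = the rest, inconclusive results apart.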 The entries come from a sample that favours actives as a whole.

assay: microtubule stabilizers in HeLa cells, primary screen, imaging, high-content imaging (AID 2205); conditions: HeLa tubulin immunostaining HCS, 24 h, at 10 µM; % Hoechst-high responders: measured here: nuclear condensation Hoechst responders, stronger effect = higher value, share of cells brighter than vehicle mean+2SD; % tubulin-high responders: stronger effect = higher value, share of cells brighter than vehicle mean+2SD; toxicity: measured here: cytotoxicity by cell density;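 as to % tubulin-high responders: anti alpha tubulin signal scored within the nucleus-defined area of each cell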;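 as to toxicity: 0% = mean cell density of plate MIN control wells and 100% = no cells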

| SMILES | % Hoechst-high responders | % tubulin-high responders | toxicity |
| --- | --- | --- | --- |
| COc1ccc(/C=C/CN2CCN(Cc3ccc(C)cc3)C(CCO)C2)cc1 (stereo not given) | 2.01% | 6.04% (inactive) | 4.33% |
| Cc1cccc(NC(=O)c2sc(-c3ccccc3)nc2-c2ccc([N+](=O)[O-])cc2)c1 | 5.34% | 2.13% (inactive) | 9.44% |
| CCOC(=O)CSC1=C(C#N)C(c2sccc2C)CC(=O)N1 (stereo not given) | 46% | 25.8% (active) | 48.2% |
| O=C(COC(=O)Cn1cnc2ccccc2c1=O)NCc1ccccc1Cl | 1.88% | 6.58% (inactive) | 5.1% |
| Cc1ccc2nc(-c3ccccn3)cc(C(=O)Nc3ccc4c(c3)OCO4)c2c1 | 2.11% | 3.85% (inactive) | 5.75% |
| Cn1c2ccccc2c(=O)c2c(=O)n(Cc3ccco3)c(COc3ccccc3)nc21 | 17% | 15.2% (active) | 19.6% |
| COc1ccc(Nc2nc(-c3ccccc3)cs2)cc1 | 2.53% | 3.24% (inactive) | 3.05% |
| COc1cccc(-n2c(SCC(=O)NC3CCCCC3)nc3n[nH]c(C)c3c2=N)c1 | 11.3% | 18.4% (active) | 62.6% |
| CCN1/C(=C/c2ccc3ccc(C)cc3[n+]2CC)Sc2ccccc21 | 2.38% | 4.83% (inactive) | 9.09% |
| CCO[C@H]1OC(C(=O)Nc2ccccc2)=C[C@@H](C2CC2)[C@@H]1CCCO | 1.42% | 1.2% (inactive) | 3.73% |
| COC(=O)CSC1=C(C#N)C(c2ccccc2OC)C(C(=O)OC)C(=O)N1 (stereo not given) | 1.9% | 3.79% (inactive) | 6.69% |
| O=[N+]([O-])c1cccc(Nc2c3ccccc3nc3ccccc23)c1 | 32.2% | 22% (active) | 46.2% |
| O=c1cc(N2CCCCC2)c(-c2ccccc2)nn1Cc1cccc(F)c1 | 0.91% | 7.03% (inactive) | 4.95% |
| Cc1csc(NC(=O)Nc2ccccc2[N+](=O)[O-])n1 | 2.72% | 1.89% (inactive) | 4.62% |
| CCn1cc(CN2CCCC(CNS(=O)(=O)Cc3ccccc3)C2)cn1 (stereo not given) | 2.22% | 3.89% (inactive) | 8.22% |
| CCc1ccc(-n2c(=S)sc3c(=O)n(-c4ccccc4OC)c(=S)[nH]c32)cc1 | 2.26% | 4.15% (inactive) | 6.79% |
| Cc1ccc(CNC(=O)CCNS(=O)(=O)c2ccc(Br)s2)cc1 | 2.82% | 2.88% (inactive) | 3.85% |
| CCOC(=O)c1[nH]c2c(c1C)C(=O)CC(c1ccc(N(C)C)cc1)C2 (stereo not given) | 1.67% | 6.74% (inactive) | 9.96% |

| SMILES | % Hoechst-high responders | % tubulin-high responders | toxicity |
| --- | --- | --- | --- |
| COc1cccc(C(=O)Nc2ccc(N3CCCC3)cc2)c1 | 30.7% | 25.7% (active) | 50.6% |
| COc1ccc(C(=O)NN(C)c2nc(-c3ccccc3)cc(C)c2S(C)(=O)=O)cc1 | 3.04% | 2.71% (inactive) | 4.33% |
| O=C(CN1CCC(O)(c2ccccc2)CC1)Nc1ccc2c(c1)OCCO2 | 1.61% | 5.34% (inactive) | 10.9% |
| COc1ccc(OC)c(Nc2nc(-c3ccc(O)c(O)c3)cs2)c1 | 33.9% | 34% (active) | 37% |
| O=C(Nc1ccccc1)/C(=C/c1ccc([N+](=O)[O-])cc1)NC(=O)c1ccccc1 | 4.34% | 2.81% (inactive) | 7.05% |
| NC1=NC(=O)S/C1=C\c1ccc(O)cc1 | 3.29% | 1.93% (inactive) | 4.56% |
| CC(=O)c1ccc(Oc2cc(C)nc(-n3nc(C)cc3C)n2)cc1 | 57.9% | 17.9% (active) | 18.9% |
| O=S(=O)(c1cccc(C(F)(F)F)c1)N1CCN(c2cnccn2)CC1 | 2.29% | 4.64% (inactive) | 6.14% |
| CCc1nnc(NS(=O)(=O)c2ccc(N=Cc3c(C)[nH]n(-c4ccc(C)cc4)c3=O)cc2)s1 | 2.28% | 1.91% (inactive) | 6.1% |
| Cc1ccc(C2CC(=O)NC(SCC(=O)OCc3ccccc3)=C2C#N)o1 (stereo not given) | 13% | 33.6% (active) | 51.7% |
| O=C(COC(=O)c1cnc(Cl)c(Cl)c1)NCc1ccco1 | 2.45% | 2.71% (inactive) | 7.79% |
| CCCCNC(=O)CSc1nc2n[nH]c(C)c2c(=N)n1-c1cccc(Cl)c1C | 2.38% | 2% (inactive) | 5.31% |
| COc1ccc(C2=NN(C(=O)CCC(=O)O)C(c3cccs3)C2)cc1OC (stereo not given) | 0.575% | 2.36% (inactive) | 4.5% |
| CC(C(=O)NCC1CCCCC1)N(C)Cc1cccc(Cl)c1 (stereo not given) | 0.921% | 4.54% (inactive) | 21.1% |
| CC(C)c1csc(CN2CCC(CO)(Cc3ccccc3)CC2)n1 | 1.55% | 3.05% (inactive) | 6.68% |
| CCCCCCCCCCOC(=O)C[N+](C)(C)CC1CCCCC1O (stereo not given) | 2.44% | 1.85% (inactive) | 7.67% |
| O=C1CC(N2CCN(c3ccc(F)cc3)CC2)C(=O)N1c1ccccc1 (stereo not given) | 1.93% | 2.61% (inactive) | 4.03% |
